# Data from PubChem BioAssay (NCATS).
# Values without a mark were called inactive. Records with an inconclusive call do not appear. A call without a number means that no potency is given here. Active and inactive are the calls of the source. Unless noted, the call rests on the fitted dose curve; in most records, active means well fitted curve in the direction sought with a large enough effect; inconclusive means small, poorly fitted or top-dose-only effect, or another doubt; inactive means no such curve, though single readings can be large; an effect the other way counts as inactive or inconclusive.
# Legend:
# [1] = NS1 protein of Zika virus - qHTS assay to identify small molecule inhibitors in human HEK 293 cells (AID 1347053); further: nearly all actives have a fitted effect of over 55% in size
# Outline: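 In this cell-based screen, HEK 293 cultures received compound for one hour before Zika MR766 at MOI = 0.5. NS1 was quantified 24 hours later by TR-FRET, normalized to virus-free wells and infected wells.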
# [2] = biological target: T1, Tyrosine-protein phosphatase non-receptor type substrate 1 (Homo sapiens) + Leukocyte surface antigen CD47 (Homo sapiens) (UniProt P78324+Q08722); test: CD47-SIRPalpha protein protein interaction - LANCE assay qHTS validation (AID 1347057; active means well fitted curve in the direction sought with a large enough effect in the signal ratio, with a control signal flat, not every such curve was filed as active; the % refers to the signal ratio; further: potency means the concentration at half of the fitted maximal effect)
# T1 sequence (P78324 whole entry, looked up, the tested form may be a part): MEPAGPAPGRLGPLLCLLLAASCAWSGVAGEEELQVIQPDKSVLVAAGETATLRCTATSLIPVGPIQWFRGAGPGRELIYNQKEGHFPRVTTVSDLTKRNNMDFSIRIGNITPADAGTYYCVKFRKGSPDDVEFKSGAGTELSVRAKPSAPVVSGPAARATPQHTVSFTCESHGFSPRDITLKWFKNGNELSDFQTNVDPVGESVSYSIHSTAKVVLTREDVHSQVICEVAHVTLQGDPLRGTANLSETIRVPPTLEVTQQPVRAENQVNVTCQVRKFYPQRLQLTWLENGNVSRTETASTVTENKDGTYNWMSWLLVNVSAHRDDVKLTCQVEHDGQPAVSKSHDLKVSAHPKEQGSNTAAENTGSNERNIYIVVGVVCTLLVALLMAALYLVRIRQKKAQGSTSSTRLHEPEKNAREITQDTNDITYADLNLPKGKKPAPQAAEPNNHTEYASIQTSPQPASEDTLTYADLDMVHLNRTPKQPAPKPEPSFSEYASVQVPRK
# T1 sequence (Q08722 whole entry, looked up, the tested form may be a part): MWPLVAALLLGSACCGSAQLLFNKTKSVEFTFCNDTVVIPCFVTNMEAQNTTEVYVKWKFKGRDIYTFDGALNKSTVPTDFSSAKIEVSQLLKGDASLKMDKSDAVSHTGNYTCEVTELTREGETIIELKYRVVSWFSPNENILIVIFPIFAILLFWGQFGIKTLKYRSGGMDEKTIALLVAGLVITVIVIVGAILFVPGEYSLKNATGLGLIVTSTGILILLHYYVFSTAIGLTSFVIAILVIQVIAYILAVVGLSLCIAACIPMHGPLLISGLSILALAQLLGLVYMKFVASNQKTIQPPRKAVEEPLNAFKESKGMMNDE
# Outline: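 Inhibition of soluble CD47/SIRPalpha ectodomain association by titrated compounds, measured as 665/615 nm time-resolved FRET ratio after sequential 30 min room-temperature incubations.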
# [3] = biological target: T1, Tyrosine-protein phosphatase non-receptor type substrate 1 (Homo sapiens) + Leukocyte surface antigen CD47 (Homo sapiens); test: CD47-SIRPalpha protein protein interaction - Alpha assay qHTS validation (AID 1347059);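 further: bead proximity luminescence from CD47 binding SIRPalpha after compound preincubation with SIRPalpha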; further: potency means the concentration at half of the fitted maximal effect
# Outline: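 AlphaScreen signal between CD47-His (12.5 nM) and biotin-SIRPalpha (25 nM) soluble extracellular domains, bead-captured via Ni-NTA and streptavidin. Compounds, in 7-point titrations, met SIRPalpha 30 min before CD47; PBS pH 7.4 with 0.05% IGEPAL.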
# [4] = biological target: Parathyroid hormone/parathyroid hormone-related peptide receptor (Homo sapiens) (UniProt Q03431); test: qHTS for PTHR1 Agonists: Optimization Screen against the NCGC LOPAC library (AID 1347079);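 further: GloSensor cAMP luminescence in HEK-293 GP2 cells expressing human PTHR1 with IBMX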
# Sequence of Parathyroid hormone/parathyroid hormone-related peptide receptor (Homo sapiens) (Q03431 whole entry, looked up): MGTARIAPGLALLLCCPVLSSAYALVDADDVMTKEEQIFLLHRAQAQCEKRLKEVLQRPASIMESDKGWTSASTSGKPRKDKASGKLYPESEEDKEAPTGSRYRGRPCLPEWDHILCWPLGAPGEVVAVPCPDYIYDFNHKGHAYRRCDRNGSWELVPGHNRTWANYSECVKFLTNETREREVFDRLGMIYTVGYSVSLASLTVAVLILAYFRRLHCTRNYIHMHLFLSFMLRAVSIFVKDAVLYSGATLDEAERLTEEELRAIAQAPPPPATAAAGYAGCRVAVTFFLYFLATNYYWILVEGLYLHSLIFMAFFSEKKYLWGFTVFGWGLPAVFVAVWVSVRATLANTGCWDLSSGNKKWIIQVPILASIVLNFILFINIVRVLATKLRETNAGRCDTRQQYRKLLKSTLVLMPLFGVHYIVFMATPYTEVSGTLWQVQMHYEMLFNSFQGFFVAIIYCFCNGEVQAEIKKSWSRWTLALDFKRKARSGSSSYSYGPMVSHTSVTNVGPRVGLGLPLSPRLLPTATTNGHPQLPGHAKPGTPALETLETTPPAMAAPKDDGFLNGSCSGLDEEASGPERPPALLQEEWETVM
# Outline: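 Signal increase flags agonism. GP2 cells, derived from HEK-293, express human PTHR1 and a GloSensor cAMP construct.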
# [5] = biological target: N-terminal Xaa-Pro-Lys N-methyltransferase 1 (Homo sapiens) (UniProt Q9BV86); test: qHTS Assay for Inhibitors of N-terminal methyltransferase 1 (NTMT1): LOPAC validation of the NTMT1 SAHH-coupled ThioGlo3 Assay (AID 1347143);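 further: SAH from peptide methylation measured as thiol fluorescence via SAHH coupling and ThioGlo3; nearly all actives have a fitted effect of over 70% in size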; further: potency means the concentration at half of the fitted maximal effect
# Sequence of N-terminal Xaa-Pro-Lys N-methyltransferase 1 (Homo sapiens) (Q9BV86 whole entry, looked up): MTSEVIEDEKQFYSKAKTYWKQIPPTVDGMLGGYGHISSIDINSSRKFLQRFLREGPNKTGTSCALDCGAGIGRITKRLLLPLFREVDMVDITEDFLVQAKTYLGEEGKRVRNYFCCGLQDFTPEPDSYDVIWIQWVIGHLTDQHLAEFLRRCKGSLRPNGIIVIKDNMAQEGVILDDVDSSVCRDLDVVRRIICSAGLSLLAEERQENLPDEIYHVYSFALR
# Outline: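 NTMT1 125nM + cpds (various conc.), 1 min RT; add SAM 100uM/SAHH 10uM/ThioGlo3 15uM (addition mix). SAHH-coupled thiol detection, Ex340/Em450, t0 and 30 min RT; signal normalized to background. LOPAC 1280-cpd pilot.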
# [6] = system: Zika virus NS2B-NS3 protease (unlinked); test: Optimization of GU AMC qHTS for Zika virus inhibitors: Unlinked NS2B-NS3 protease assay (AID 1347151); further: nearly all actives have a fitted effect of over 80% in size; further: potency means the concentration at half of the fitted maximal effect
# Outline: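 Fluorescence gain (340/450 nm) over 15 min at room temperature, ~20% conversion, gave percent inhibition fitted to a 4-parameter Hill equation; enzyme was unlinked NS2B-NS3 (25 nM final), pH 8.0 Tris buffer.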
# [7] = biological target: T1, Tyrosine-protein phosphatase non-receptor type substrate 1 (Homo sapiens) + Leukocyte surface antigen CD47 (Homo sapiens); test: CD47-SIRPalpha protein protein interaction - HTRF assay qHTS validation (AID 1347058; active means well fitted curve in the direction sought with a large enough effect in the signal ratio, not every such curve was filed as active; the % refers to the signal ratio)
# Outline: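 Soluble extracellular domains (6His-CD47, Avi-tag-biotinylated SIRPalpha) in PBS pH 7.4 with 0.05% IGEPAL CA-630. Compounds were preincubated 30 min at RT with CD47 and anti-His-Eu, then SIRPalpha and SAV-XL665 were added. TR-FRET 665/615 ratio.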
# [8] = biological target: Lysine-specific demethylase 5B (Homo sapiens) (UniProt Q9UGL1); test: Optimization screen for KDM5B Histone Demethylases FDH coupled qHTS against the LOPAC library (AID 1347166); conditions: KDM5B demethylation, FDH-coupled NADH fluorescence (FDH is formaldehyde dehydrogenase); at 57.5 µM (top of the series)
# Sequence of Lysine-specific demethylase 5B (Homo sapiens) (Q9UGL1 whole entry, looked up): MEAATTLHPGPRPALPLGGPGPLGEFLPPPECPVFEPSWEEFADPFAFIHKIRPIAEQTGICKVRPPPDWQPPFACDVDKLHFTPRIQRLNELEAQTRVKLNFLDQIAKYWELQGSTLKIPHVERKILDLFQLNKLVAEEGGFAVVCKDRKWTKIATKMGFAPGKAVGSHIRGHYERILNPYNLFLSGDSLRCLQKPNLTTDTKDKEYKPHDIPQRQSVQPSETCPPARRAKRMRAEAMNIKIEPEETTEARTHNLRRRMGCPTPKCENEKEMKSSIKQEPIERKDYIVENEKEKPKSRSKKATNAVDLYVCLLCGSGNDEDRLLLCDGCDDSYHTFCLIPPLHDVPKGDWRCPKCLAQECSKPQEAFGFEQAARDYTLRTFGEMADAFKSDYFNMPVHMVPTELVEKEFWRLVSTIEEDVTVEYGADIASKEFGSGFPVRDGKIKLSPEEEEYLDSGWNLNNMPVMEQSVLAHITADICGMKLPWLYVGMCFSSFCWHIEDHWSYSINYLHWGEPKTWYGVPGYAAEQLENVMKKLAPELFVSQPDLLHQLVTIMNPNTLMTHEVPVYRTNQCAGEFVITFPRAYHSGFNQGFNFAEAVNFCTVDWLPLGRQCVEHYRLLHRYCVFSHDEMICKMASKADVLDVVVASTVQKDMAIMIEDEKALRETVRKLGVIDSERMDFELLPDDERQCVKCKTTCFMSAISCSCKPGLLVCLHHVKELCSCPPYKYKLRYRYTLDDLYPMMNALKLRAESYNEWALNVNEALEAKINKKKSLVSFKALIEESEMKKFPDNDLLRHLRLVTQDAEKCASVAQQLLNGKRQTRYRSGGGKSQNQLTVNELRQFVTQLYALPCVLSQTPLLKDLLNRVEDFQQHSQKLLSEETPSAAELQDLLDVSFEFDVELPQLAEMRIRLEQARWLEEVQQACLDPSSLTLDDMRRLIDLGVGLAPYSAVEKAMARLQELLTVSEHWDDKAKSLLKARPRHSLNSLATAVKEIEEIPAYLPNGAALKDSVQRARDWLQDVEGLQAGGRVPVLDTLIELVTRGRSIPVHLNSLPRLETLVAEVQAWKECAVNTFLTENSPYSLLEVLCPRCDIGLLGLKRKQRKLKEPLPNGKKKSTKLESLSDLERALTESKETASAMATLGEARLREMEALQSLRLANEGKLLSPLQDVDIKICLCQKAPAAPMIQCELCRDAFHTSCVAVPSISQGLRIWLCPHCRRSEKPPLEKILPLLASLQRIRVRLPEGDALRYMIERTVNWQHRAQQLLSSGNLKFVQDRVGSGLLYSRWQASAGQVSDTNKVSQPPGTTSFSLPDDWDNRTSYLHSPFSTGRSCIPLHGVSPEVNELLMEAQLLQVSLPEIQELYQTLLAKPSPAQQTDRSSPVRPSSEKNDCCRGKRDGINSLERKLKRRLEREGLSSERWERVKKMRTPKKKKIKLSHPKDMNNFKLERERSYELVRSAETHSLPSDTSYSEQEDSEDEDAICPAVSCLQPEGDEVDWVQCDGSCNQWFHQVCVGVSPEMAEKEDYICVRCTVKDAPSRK
# Outline: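 KDM5BDeltaAP (200nM final) in 50mM HEPES pH 7.5, 0.01% Tween-20 was preincubated with compound for 10 min at room temperature. A substrate mix of 12.5uM H3K4Me3, 25uM a-ketoglutarate, ascorbate, Fe2+, NAD+ and formaldehyde dehydrogenase was then added. NADH fluorescence (340/450 nm) was read initially and after 30 min.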
# [9] = system: Zika virus NS2B-NS3 protease; test: Primary screen GU AMC qHTS for Zika virus inhibitors (AID 1347154); further: nearly all actives have a fitted effect of over 70% in size; further: potency means the concentration at half of the fitted maximal effect
# Outline: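 Fluorogenic AMC-substrate cleavage by noncovalent NS2B-NS3 protease complex (25 nM, pH 8.0 Tris buffer with Tween 20) followed for 15 minutes at room temperature (~20% conversion). Percent inhibition from ex340/em450 signal change, fitted by 4-parameter Hill equation.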
Compound,Potency [1],Potency [2],Potency [3],Potency [4],Potency [5],Potency [6],outcome [7],"activity, negative = inhibition [8]",Potency [9]
O=C(O)C1=CC(=C(c2ccc(O)c(C(=O)O)c2)c2ccc(O)c(C(=O)O)c2)C=CC1=O,inactive,11.7 µM (active),0.464 µM (active),inactive,25.1 µM (active),21.2 µM (active),–,–,–
COc1cc(C(O)CO)ccc1O (stereo not given),inactive,inactive,inactive,–,inactive,inactive,inactive,-5.15%,–
Nc1ncnc2c1c(-c1ccc(Oc3ccccc3)cc1)cn2C1CCCC1,inactive,inactive,–,inactive,79.4 µM (active),23.8 µM (active),inactive,–,–
CNc1cc(NS(=O)(=O)c2ccc(N)cc2)nc(NC)n1,inactive,inactive,inactive,–,inactive,inactive,inactive,–,inactive
COc1cc(/C=C(\C#N)C(=O)c2ccc(O)c(O)c2)cc(I)c1O,inactive,inactive,inactive,inactive,50.1 µM (active),–,–,–,–
NC(=O)c1cc[n+](CC2=C(C(=O)O)N3C(=O)[C@@H](NC(=O)[C@@H](c4ccccc4)S(=O)(=O)[O-])[C@H]3SC2)cc1,inactive,inactive,inactive,–,inactive,inactive,inactive,-15.3%,–
CC(N)(Cc1ccc(O)cc1)C(=O)O (stereo not given),inactive,inactive,inactive,–,inactive,inactive,inactive,1.49%,–
NC(N)=N[C@@H](CCC(=O)O)C(=O)O,inactive,inactive,inactive,–,–,inactive,inactive,-1.71%,–
CCCn1c(=O)c(C)cn2nc(N)nc12,inactive,inactive,inactive,–,39.8 µM (active),29.9 µM (active),inactive,-3980% (active),26.7 µM (active)
COC(=O)[C@H](NC(=O)c1cc(-c2ccccc2)nc2ccccc12)c1ccccc1,inactive,inactive,inactive,–,–,23.8 µM (active),inactive,–,inactive
[Li+],inactive,inactive,inactive,inactive,inactive,inactive,–,-3.55%,–
C[N+](C)(C)CC=O,inactive,inactive,inactive,inactive,inactive,inactive,–,-0.629%,–
O=c1[nH]c(=O)c2nc3ccccc3nc2[nH]1,inactive,inactive,inactive,inactive,56.2 µM (active),26.7 µM (active),–,–,inactive
Fc1ccc(CN(C2=NCCN2)c2c(Cl)cccc2Cl)cc1,inactive,inactive,inactive,inactive,inactive,inactive,–,2.64%,–
c1ccc2c(c1)CCC[C@H]2Nc1nc2ccccc2[nH]1,inactive,inactive,inactive,inactive,inactive,inactive,–,-7.62%,–
CNc1ncnc2c1ncn2[C@H]1C[C@H](OP(=O)(O)O)[C@@H](COP(=O)(O)O)O1,inactive,inactive,inactive,inactive,inactive,inactive,–,-15.5%,–
NC(=Nc1ccccc1)NC(=O)c1nc(Cl)c(N)nc1N,inactive,inactive,inactive,inactive,56.2 µM (active),26.7 µM (active),–,–,inactive
O=C1Cc2c([nH]c3ccc(Br)cc23)-c2ccccc2N1,inactive,inactive,inactive,inactive,50.1 µM (active),inactive,–,-26.8%,inactive
CC(N)(Cc1ccc(O)c(O)c1)C(=O)O (stereo not given),inactive,inactive,inactive,inactive,56.2 µM (active),inactive,–,–,–
CC1CCN(CC[C@H]2CCCN2S(=O)(=O)c2cccc(O)c2)CC1,inactive,inactive,inactive,inactive,inactive,inactive,–,1.65%,inactive
COc1ccc(-c2ccc(N)[n+](CCCC(=O)O)n2)cc1,inactive,inactive,inactive,inactive,inactive,inactive,–,-3.69%,–
NOCC(=O)O,inactive,inactive,inactive,inactive,inactive,inactive,–,-4.09%,–
O=c1ccn([C@@H]2O[C@H](COP(=O)(O)OP(=O)(O)O)[C@@H](O)[C@H]2O)c(=O)[nH]1,inactive,inactive,inactive,inactive,inactive,inactive,–,-0.701%,inactive
CC(=O)[C@H]1CCC2C3CC=C4C[C@@H](OS(=O)(=O)O)CC[C@]4(C)C3CC[C@@]21C (stereo not given in full),inactive,inactive,inactive,inactive,inactive,inactive,–,0.452%,–
Cc1ccc2c(c1)C(N1CCN(C)CC1)=Nc1cccnc1N2,inactive,inactive,inactive,inactive,inactive,inactive,–,-6.11%,–
CC(=O)N[C@@H](Cc1c[nH]c2ccccc12)C(=O)OCc1cc(C(F)(F)F)cc(C(F)(F)F)c1,inactive,inactive,inactive,inactive,inactive,inactive,–,-9.61%,inactive
